Values without a mark were called inactive. Activity calls are given as the source filed them.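 The calls were made as follows: active = EC50 at or below 10 µM; inactive = EC50 above 10 µM.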
Assay: fluorescence interference artefacts, compound only, dose response, artefact control for cardiac thin filament activator project, biochemical, no RTF in test wells (AID 504697);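 also: emission near 535 nm under roughly 485 nm excitation as for IANBD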
Details: compound-only fluorescence in RTF assay buffer with Ca2+ (no RTF in test wells), artifact counterscreen

Structure (SMILES)	EC50
CN(CC(=O)NCc1ccco1)S(=O)(=O)c1cccc2cccnc12	> 71.5 µM
CNC(=O)N(O)C1N(C)C(=O)N(CC(=O)OC)C1(C)C (configuration not stated)	> 71.5 µM
Cc1cccc(/C=N/n2c(-c3ccncc3)n[nH]c2=S)c1	> 71.5 µM
CN(N=Nc1ccc([N+](=O)[O-])cc1)c1ccccc1	8.06 µM (active)
CCCN1CCc2c(sc(NC(=S)NC(=O)c3ccccc3)c2C#N)C1	> 71.5 µM
CCn1cc(C(=O)NCCC(=O)NCCO)c(=O)c2cc3c(cc21)OCO3	> 71.4 µM
CC(=O)N(C)c1ccc(C(O)(C(F)(F)F)C(F)(F)F)cc1	> 71.5 µM
O=C(/C=C/c1cn(CC(O)CN2CCCCC2)c2ccccc12)c1cccs1 (configuration not stated)	34.6 µM
Cc1ccc(S(=O)(=O)NCCCCCC(=O)Nc2ccccc2C)cc1	> 71.5 µM
N=c1n(Cc2ccccc2)c2ccccc2n1CC(O)c1ccco1 (configuration not stated)	> 71.5 µM
CCOC(=O)/C(=C/C1=CC(=C/N(C)C)/C(=O)O1)C(C)=O	15.3 µM
Cc1ccc(/C=C2/SC(=O)NC2=S)o1	> 23.8 µM
Cn1nccc1NC(=O)Nc1cccc(Cl)c1Cl	> 71.4 µM
Cn1ncc2c(O/N=C(\N)c3ccc(C(F)(F)F)cc3)ncnc21	> 71.5 µM
COc1ccc(OC)c(/C=C2\N=C(c3ccccc3)OC2=O)c1	1.71 µM (active)
O=C(O)c1ccccc1CSc1nnnn1-c1ccccc1	> 71.5 µM
S=c1[nH]nc(-c2ccc(Cl)cc2)n1-c1ccc2c(c1)OCCO2	> 71.5 µM
CCCN1C=CC(=CC=C(C#N)C#N)C=C1	19.9 µM
COc1cc(CCCN2C(=S)NC[C@@H]2CC2CCCCC2)cc(OC)c1OC	> 71.5 µM

Structure (SMILES)	EC50
O=C(CSc1nc2ncc(Br)cc2[nH]1)c1cccc([N+](=O)[O-])c1	> 71.5 µM
Cn1cnnc1Sc1nc2ccccc2nc1NS(=O)(=O)c1ccccc1	> 71.5 µM
CCOC(=O)/C(=C/C=C1\Sc2cc(OCC)c(OCC)cc2N1CC)C(C)=O	0.48 µM (active)
Cc1cc(NC(=O)COC(=O)C(Cc2ccccc2)NC(=O)c2ccco2)no1 (configuration not stated)	> 71.5 µM
COc1ccc(C(=O)Nn2cnc3scc(-c4cccs4)c3c2=O)c(O)c1	> 71.5 µM
CC1=CC(=C(C#N)C#N)C=C(C)N1Cc1ccc(Cl)cc1	> 71.5 µM
COc1cc(N2CCCC2)c(OC)cc1/C=C1/NC(=S)NC1=O	4.35 µM (active)
Cc1cc(/C=C2\SC(=S)N(Cc3ccco3)C2=O)c(C)n1-c1cccnc1	12 µM
C=CCOc1ccc(Br)cc1CNCC	> 71.6 µM
O=C(O)c1cc(NCc2ccc(F)cc2)ccc1N1CCOCC1	> 71.5 µM
S=C(Nc1cc(Cl)ccc1Oc1ccccc1)N1CCN(c2ccccn2)CC1	> 71.4 µM
CN1CCS/C1=C/C=C1\SC(=S)N(CC(=O)O)C1=O	2.28 µM (active)
COCCn1c(=O)c2ccccc2c2ccccc2c1=O	> 71.5 µM
CCCNC(=O)Cn1c(=O)/c(=C\c2ccc(-c3ccc([N+](=O)[O-])cc3)o2)s/c1=C\C(=O)C(C)(C)C	0.335 µM (active)
C=COc1ccc(N2C(=O)c3ccccc3OC2C)cc1 (configuration not stated)	> 71.4 µM
COc1cc(-c2c(-c3ccc4c(c3)OCO4)noc2C)ccc1F	> 71.4 µM
CC(C(=O)c1ccc(Br)cc1)[n+]1cccc2ccccc21 (configuration not stated)	> 71.5 µM
O=C(Nc1ccc(Cl)cn1)C1COc2ccccc2O1 (configuration not stated)	> 71.5 µM
